Sampled rows, rich in hits. Any-hit rate of the full collection: about 3%.
Mtb FBA inh – Mtb FBA enzyme inhibitors, primary screen, biochemical, fluorescence, strain H37Rv; AID 588726, 2011; Fructose-bisphosphate aldolase (Mycobacterium tuberculosis (strain ATCC 25618 / H37Rv)), …; purified M. tuberculosis FBA, fluorescence read-out; inhibition, % at 1 µM; actives 2.3% (n = 360,000); in the data active = inhibition above about 27%;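 note: 0% = vehicle and 100% = reference inhibitor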
Target sequence (P9WQA3 whole entry, looked up): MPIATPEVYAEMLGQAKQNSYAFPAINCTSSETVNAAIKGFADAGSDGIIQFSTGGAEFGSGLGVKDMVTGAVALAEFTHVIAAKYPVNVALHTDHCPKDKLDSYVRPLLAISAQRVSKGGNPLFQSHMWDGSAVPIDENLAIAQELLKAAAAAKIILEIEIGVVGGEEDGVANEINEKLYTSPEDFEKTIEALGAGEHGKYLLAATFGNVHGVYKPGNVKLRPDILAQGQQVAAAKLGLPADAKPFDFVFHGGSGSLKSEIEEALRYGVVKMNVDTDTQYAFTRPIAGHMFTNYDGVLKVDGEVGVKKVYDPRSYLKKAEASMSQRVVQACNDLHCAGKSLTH
GDH-TPI inh – GDH-TPI coupling enzyme inhibitors, primary screen, artefact control for M. tuberculosis FBA inhibitor project, biochemical, absorbance, full deck; GDH-TPI coupled enzyme counterscreen, NADH absorbance; inhibition, % at 4.8 µM; actives 1.2% (n = 360,000); AID 588335, 2011; in the data active = inhibition above about 30%;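 note: 0% = DMSO wells and 100% = wells lacking the enzyme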
BioA inh – M. tuberculosis BioA enzyme inhibitors, primary screen, biochemical, plate reader, single point, HTS | 7,8-diaminopelargonic acid synthase BioA (Mycobacterium tuberculosis) | purified M. tuberculosis BioA enzyme | inhibition, % at 9.99 µM | actives 0.096% (n = 360,000) | AID 602481, 2012; in the data active = inhibition above about 40%
Vc quorum ag – inducers of Vibrio cholerae quorum light production without autoinducers, primary screen, BH1578 luxS cqsA deficient, single point | V. cholerae BH1578 lux reporter, luminescence, 6 h | activation, % at 18.7 µM | actives 0.16% (n = 350,000); in the data active = activation mostly above about 9.7%, no sharp cut-off
The depositor's hits bear a star; i = inactive; . = no result shown; + = active, no number; ! = not confirmed by another sample.

SMILES	Mtb FBA inh	GDH-TPI inh	BioA inh	Vc quorum ag
COc1ccccc1/C=C/C=N/n1c(-c2n[nH]c3c2CCC3)n[nH]c1=S	6	33*	-4	-1
Cc1c(Cl)c([N+](=O)[O-])nn1Cc1ccc(C(=O)N/N=C\c2ccccn2)o1	2	15	2	0
COc1ccc2cc(C(=O)NCCCN3CCCC3=O)[nH]c2c1	12	12	-2	-3
Cc1cccn2c(=O)c3cc(C(=O)NCC4CCCO4)c(=N)n(Cc4cccnc4)c3nc12 (centres undefined)	+	13	12	i
COCCCN=Cc1c(O)[nH]c(=S)[nH]c1=O	0	33*	-1	0
CN(NC1OC(=O)c2ccccc21)c1ccc(C(F)(F)F)cc1[N+](=O)[O-] (centres undefined)	-4	4	-1	-1
O=C(COc1ccc2c3c(c(=O)oc2c1)CCC3)NCCCN1CCOCC1	15	12	0	-3
COc1ccc(C2Nc3ccccc3C(=O)N2NS(=O)(=O)c2ccccc2)cc1 (centres undefined)	13	9	.	0
CN1C(=O)c2cc(NC(=O)c3ccc(C(F)(F)F)cc3)ccc2OC[C@@H]2O[C@H](CC(=O)NC3Cc4ccccc4C3)CC[C@H]21	.	.	-1	.
COc1ccc(-c2csc(NC(=O)c3cc(C)on3)c2C#N)cc1OC	6	38*	.	0
COc1ccc(-c2oc3ccc(-c4ccc(OC)nc4)cc3c2C#CC2(O)CCCCC2)cc1	7	31*	-2	-1
COc1ccc(C(=O)N/N=C/c2ccc3cccc(O)c3n2)cc1	-1	33*	.	0
CCC(=O)Nc1ccc2c(c1)C(=O)N(C)[C@@H]1CC[C@@H](CC(=O)NCCc3ccncc3)O[C@@H]1CO2	.	.	1	.
COCCCNC(=S)NNC(=O)c1ccc2c(c1)OCO2	0	-6	-1	.
O=C(N=Nc1c(O)[nH]c2ccc([N+](=O)[O-])cc12)c1ccccc1Cl	0	22	-1	0
CN1C(=O)c2cc(NC(=O)C3CCCC3)ccc2OC[C@@H]2O[C@@H](CC(=O)NCC3CC3)CC[C@@H]21	.	.	13	.
O=[N+]([O-])c1cccc(C2CC(c3ccccc3)=NN2c2ccccc2)c1 (centres undefined)	0	19	2	-2
O=C(NCc1ccccc1Cl)[C@@H]1[C@@H](CO)[C@@H]2Cn3c(cccc3=O)[C@@H]2N1C(=O)C1CCCC1	.	.	1	.
CC(C)(C)OC(=O)N/N=C/c1ccc(N2CCOCC2)s1	-3	35*	.	0
COc1cccc(-c2cc(C(F)(F)F)n3nc(N)nc3n2)c1	5	36*	-1	i
C[C@H](NC(=O)C[C@@H]1C=C[C@H](NC(=O)CN2CCOCC2)[C@@H](CO)O1)c1ccccc1	.	.	0	.
O=C(c1ccco1)N1N=C(c2cccs2)CC1c1cc([N+](=O)[O-])ccc1O (centres undefined)	-4	45*	1	i
C[C@H]1CN([C@@H](C)CO)C(=O)c2cc(C#Cc3ccncc3)cnc2O[C@@H]1CN(C)Cc1ccncc1	.	.	-1	.
CCOC(=O)c1cc2c(=O)n3cccc(C)c3nc2n(CC(C)C)c1=NC(=O)c1ccco1	+	13	0	i
COc1ccccc1CN(C)C[C@H]1OCc2cnnn2CCCC(=O)N([C@H](C)CO)C[C@H]1C	.	.	0	.
SMILES	Mtb FBA inh	GDH-TPI inh	BioA inh	Vc quorum ag
O=[N+]([O-])c1cc([N+](=O)[O-])c(N2CCCCCC2)cc1NCCO	-6	34*	6	-6
COc1nc(N/N=C/c2cc3c(cc2Br)OCO3)nc(N2CCOCC2)n1	1	33*	0	i
O=C(/C=C/c1ccccc1Cl)c1ccc(O)cc1	-3	35*	4	-1
O=C(O)c1cc(-c2ccc(Cl)s2)nc2ccccc12	159*	8	.	1
CCSc1nc2sc3c(c2c(=O)[nH]1)CCCC3	2	6	-2	i
CCOC(=O)c1cc2c(=O)n3cccc(C)c3nc2n(Cc2ccco2)c1=NC(=O)c1ccccc1	+	9	0	i
CCOC(=O)c1sc(=S)[nH]c1C	-3	31*	.	i
N#Cc1c(NC(=O)CSc2nnc(-c3ccccc3)o2)sc2c1CCCC2	1	31*	-2	0
C[C@@H]1CN([C@@H](C)CO)C(=O)c2cc(-c3cccc(C(=O)N(C)C)c3)cnc2O[C@H]1CN(C)C	.	.	-4	.
O=S1(=O)N=C(Nc2nc3c(s2)CCCC3)c2ccccc21	1	36*	1	i
C[C@H]1CN([C@@H](C)CO)C(=O)CCCn2nncc2CO[C@@H]1CN(C)Cc1ccccc1C(=O)O	.	.	-2	.
COc1cccc(-c2ccc3c(c2)[C@H]2[C@H](CCN2C(=O)c2cccc(F)c2)[C@@H](CO)N3)c1	.	.	11	.
O=C(C[C@H]1C[C@@H]2c3cc(NC(=O)C4CCOCC4)ccc3O[C@@H]2[C@H](CO)O1)NCc1ccccc1	.	.	0	.
COC(=O)C(CC#Cc1ccc2c(c1)[C@]1(C(=O)N2)[C@H](c2ccccc2OCCO)N2[C@H](c3ccccc3)[C@H](c3ccccc3)OC(=O)[C@H]2[C@@H]1C(=O)N1CCCCCCC1)C(=O)OC	.	.	0	.
N=c1c(C(=O)NCC2CCCO2)cc2c(=O)n3ccccc3nc2n1Cc1ccc(F)cc1 (centres undefined)	+	0	5	1
COc1cccc(C(=O)c2sc(NC(C)C)nc2N)c1	2	9	-2	0
Cc1ccc(S(=O)(=O)Nc2nc3ccccc3nc2NCC2CCCO2)cc1 (centres undefined)	14	11	0	i
CN(C)S(=O)(=O)c1ccc(-c2cn3ccccc3n2)cc1	160*	7	-2	.
Cc1cc2c(C(F)(F)F)cc(=O)oc2c2c1NCCC2	0	6	-4	-5
C[C@@H]1CN([C@@H](C)CO)C(=O)c2cc(C#CC3(O)CCCC3)cnc2O[C@@H]1CN(C)Cc1ccccc1	.	.	-2	.
COc1cccc(C(=O)Nc2cc(-c3cn4cccnc4n3)ccc2C)c1	+	16	1	0
COc1ccc2cc3cc(C(=O)NC(C)C)oc3nc2c1	+	31*	1	i
COc1ccc(OC)c2c(C)cc(N3CCCN(C)CC3)nc12	31*	-1	9	-1
CNc1nc(N)c([N+](=O)[O-])c(Nc2ccccc2OC)n1	6	32*	-3	-10
C[C@@H]1CN([C@@H](C)CO)C(=O)c2cc(NS(=O)(=O)c3cn(C)cn3)ccc2O[C@H]1CN(C)CC1CCCCC1	.	.	4	.
Cc1c(C)c2ccc(OCC(=O)N3CCC(C(=O)O)(c4ccccc4)CC3)cc2oc1=O	140*	14	7	0
C=CCn1c(CC(C)(C)C)nc2ccccc21	-1	-5	.	0
COc1ccc(-c2cc(C(=O)N3CCCCC3)c3ccccc3n2)cc1	128*	12	1	-1
COc1ccc(S(=O)(=O)Nc2ccc3c(c2)C(=O)N([C@@H](C)CO)C[C@@H](C)[C@H](CN(C)Cc2ccc(Oc4ccccc4)cc2)O3)cc1	.	.	1	.
C/C(=N\NC(=O)c1cc2ccccc2cc1O)c1cc2ccccc2o1	-3	60*	0	-1
